Compound activity (PubChem)
Shown are actives, neighbours in structure and some others; about 3.6% of the full set was active somewhere.
CF NFkB block: blocks PAF-induced NF-kB reporter in cystic fibrosis cells | KKLEB NF-kB-GFP reporter, GFP fluorescence overnight | inhibition, % at 5 µM | 360,000 tested, 0.86% active | AID 588850;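 active = at least 50% inhibition at 5 µM, scaled per plate between neutral and stimulator controls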;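 also: PAF is a Pseudomonas aeruginosa culture filtrate used as stimulus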
KKLEB tox: reduces viability of KKLEB cystic fibrosis airway cells; KKLEB CF airway cells viability, ATPlite luminescence, overnight; hits give low values; cells stimulated with P. aeruginosa culture filtrate; activity change (cytotoxicity), % at 5 µM; 360,000 tested, 0.36% active; AID 602141;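 active = corrected activity change at or below -50% at 5 µM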
Mdm2 MdmX PPI: inhibitors of human Mdm2/MdmX interaction; SaOS-2 split-luciferase Mdm2/MdmX complementation, luminescence; inhibition, % at 8 µM; 330,000 tested, 3% active; AID 485346;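 active = inhibition of at least 50% at 8 µM in the primary screen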
Target sequence (O15151 whole entry, looked up): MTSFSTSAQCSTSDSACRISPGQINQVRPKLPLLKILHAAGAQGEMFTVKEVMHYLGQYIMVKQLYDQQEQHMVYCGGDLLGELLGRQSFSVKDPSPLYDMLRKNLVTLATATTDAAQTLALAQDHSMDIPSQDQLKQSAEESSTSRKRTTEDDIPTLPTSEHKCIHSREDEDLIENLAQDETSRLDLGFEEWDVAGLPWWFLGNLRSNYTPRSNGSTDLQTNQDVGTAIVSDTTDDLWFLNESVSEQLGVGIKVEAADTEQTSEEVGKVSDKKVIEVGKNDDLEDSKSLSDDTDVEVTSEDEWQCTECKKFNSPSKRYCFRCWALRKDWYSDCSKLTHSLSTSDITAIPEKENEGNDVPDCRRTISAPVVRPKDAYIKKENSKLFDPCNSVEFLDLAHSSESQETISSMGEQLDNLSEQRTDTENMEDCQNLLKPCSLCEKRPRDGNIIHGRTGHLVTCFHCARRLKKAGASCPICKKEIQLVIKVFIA
Target sequence (Q00987 whole entry, looked up): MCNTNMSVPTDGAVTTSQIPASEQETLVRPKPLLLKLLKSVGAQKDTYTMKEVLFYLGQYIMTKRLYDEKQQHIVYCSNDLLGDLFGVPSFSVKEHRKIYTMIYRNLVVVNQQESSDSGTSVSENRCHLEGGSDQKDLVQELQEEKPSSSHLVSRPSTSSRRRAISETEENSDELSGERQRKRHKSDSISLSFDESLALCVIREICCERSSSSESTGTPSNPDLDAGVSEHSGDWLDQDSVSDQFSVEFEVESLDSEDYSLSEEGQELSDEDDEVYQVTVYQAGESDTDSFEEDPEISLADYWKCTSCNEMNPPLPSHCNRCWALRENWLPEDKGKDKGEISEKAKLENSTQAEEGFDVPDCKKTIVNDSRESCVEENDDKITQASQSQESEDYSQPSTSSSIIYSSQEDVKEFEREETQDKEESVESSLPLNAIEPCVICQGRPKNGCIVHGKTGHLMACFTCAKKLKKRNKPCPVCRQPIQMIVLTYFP
Peg3 promoter: Peg3 promoter activity inhibition. HeLa PEG-Prom luciferase reporter, luminescence, overnight. inhibition, % at 20 µM. 360,000 tested, 1.7% active;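 active = inhibition of at least 50% at 20 µM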
HSP90 inh: inhibitors of HSP90 luciferase refolding in rabbit reticulocyte lysate; luciferase refolding luminescence, 3 h; inhibition, % at 5.6 µM; 290,000 tested, 0.91% active;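 active = inhibition above the screen-wide mean plus 3 SD, computed separately per campaign, cut at about 16% in these data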;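 also: inhibitors lower the luminescence because luciferase stays unfolded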
LGR2 antag: inhibitors of bursicon-induced Drosophila LGR2 receptor cAMP signaling; HEK293 LGR2, CRE-luciferase, bursicon-stimulated, 4 h; inhibition, % at 9.99 µM; 380,000 tested, 0.35% active;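 active = drop in luminescence signal, shown as inhibition above about 50% in the replicate tests, limit read from the data, passing the limit was not always enough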;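 also: agonist challenge used bursicon conditioned medium at about half maximal strength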
A number is an active result; n = inactive; u = inconclusive; x = no result given.

SMILES	CF NFkB block	KKLEB tox	Mdm2 MdmX PPI	Peg3 promoter	HSP90 inh	LGR2 antag
Nc1nc(N)c2cc(Sc3cccc(C(F)(F)F)c3)ccc2n1	n	n	x	107	x	n
CC(=O)O[C@H]1CC[C@@]2(C)C(CCC3C2CC[C@]2(C)OC(=O)CCC32)C1 (some centres not stated)	n	n	n	n	n	x
Cc1ccc(S(=O)(=O)N[C@@H]2CC[C@@H](CCn3cc(C4CCCC4)nn3)O[C@@H]2CO)cc1	x	x	x	x	x	n
CNc1nc(Cl)nc2c1ncn2-c1ccccc1	n	n	x	n	x	n
O=C(C[C@@H]1CC[C@@H]2[C@H](COC[C@H](O)CN2S(=O)(=O)c2ccc(Oc3ccccc3)cc2)O1)NC1CCC1	x	x	x	x	x	n
NC(c1csc(NC(=O)Nc2ccc(OC(F)(F)F)cc2)n1)C1CCCCC1 (configuration not stated)	68.7	-65.2	x	100.3	x	n
CCOC(=O)c1c(NC(=O)CC2SC(N)=NC2=O)sc2c1CCC(C)C2 (configuration not stated)	n	n	n	n	59.3	n
COc1ccc2[nH]c3c(c2c1)CCN1C(=O)C(CC(=O)NC/C=C(\C)CCC=C(C)C)C[C@H](C(=O)N2CCOCC2)[C@@]31CCC1CCCC1 (some centres not stated)	n	n	n	58.8	x	n
O=C1C=C(c2cccc(Cl)c2O)C[C@@H](c2ccc(Cl)cc2)C1	n	n	n	n	x	n
CC1(C)c2[nH]c3ccccc3c2C[C@@H]2C(=O)N(Cc3ccc(F)cc3)C(=O)N21	n	n	n	62.0	x	n
ClCc1nc2ccccc2n1Cc1ccccc1	n	n	n	107	n	n
C=C1/C(=C\C=C2/CCC[C@]3(C)[C@@H]([C@H](C)CCCC(C)(C)O)CC[C@@H]23)C[C@@H](O)C[C@@H]1O	x	x	n	x	26	x
O=S(=O)(c1ccccc1F)N1CC[C@@H]2[C@H](CO)Nc3ccc(C4=CCCCC4)cc3[C@@H]21	x	x	x	x	x	n
CC(C)CNc1cc(N2CCCC2)ccc1[N+](=O)[O-]	n	n	n	54.5	n	n
C[C@H]1CN([C@@H](C)CO)C(=O)c2cc(/C=C/c3ccccc3)cnc2O[C@H]1CN(C)C(=O)c1ccc(F)cc1	x	x	x	x	x	n
COc1ccccc1N(C)S(=O)(=O)c1ccc(C(=O)Nc2nccs2)cc1	n	-50	n	n	x	n
COc1ccc2c(-c3ccc(OCCN4CCOCC4)cc3)c(-c3ccccc3OC)sc2c1	n	n	n	n	x	x
CO[C@H]1CN(C)C(=O)c2ccc(NC(=O)Nc3ccccc3Cl)cc2OC[C@H](C)NC[C@H]1C	x	x	x	x	x	n
C[C@@H]1CN([C@@H](C)CO)C(=O)Cc2cc(N(C)C)ccc2O[C@H]1CN(C)CC1CC1	x	x	x	x	x	n
COc1cc(O)c(C(=O)/C=C/c2ccccc2)c(OC)c1	n	n	n	61.5	n	n
COc1cc2cc(C)c3nnc(SCC(=O)Nc4cc(C)on4)n3c2cc1OC	n	n	n	n	n	n
C[C@@H]1CN([C@@H](C)CO)S(=O)(=O)c2ccc(C#CC3CCCC3)cc2O[C@H]1CN(C)C	x	x	x	x	x	n
Cc1ccc2c(C)c(C(=O)Nc3ccc(S(N)(=O)=O)cc3)oc2c1C	n	n	n	n	n	n
Brc1ccc(-c2nc(N/N=C/c3cccnc3)c3ccccc3n2)cc1	n	-70.2	n	n	n	x
O=c1c2c3nc4ccccc4nc3n(Cc3ccccc3)c2ncn1Cc1ccco1	n	n	x	75.7	n	x
SMILES	CF NFkB block	KKLEB tox	Mdm2 MdmX PPI	Peg3 promoter	HSP90 inh	LGR2 antag
COc1cccc(C#Cc2ccc([C@@H]3[C@H]4CN(C(=O)Cc5cccnc5)CC(=O)N4[C@H]3CO)cc2)c1	x	x	x	x	x	n
CN1c2ccc(C3=CCCCC3)cc2[C@H]2[C@H](CCN2C(=O)C2CCCCC2)[C@H]1CO	x	x	x	x	x	n
O=C(O)c1cccc(N2C(=O)/C(=C/c3ccc([N+](=O)[O-])cc3)C=C2c2ccccc2)c1	n	n	n	53	n	u
C[C@H]1CCCCO[C@@H](CN(C)C(=O)Nc2ccccc2)[C@@H](C)CN([C@@H](C)CO)C(=O)c2cc(NC(=O)c3ccccc3)ccc2O1	x	x	x	x	x	n
COC(=O)C(NC(=O)c1ccccc1)c1ccccc1 (configuration not stated)	n	n	n	n	n	x
O=C(c1ccccc1)C(CN1CCCCC1)c1ccccc1 (configuration not stated)	84.9	-62.9	x	103.5	x	u
CCC(C(=O)O/N=C(\N)c1ccccc1)c1ccccc1 (configuration not stated)	n	n	n	n	n	x
CCOC(=O)N1CCN(S(=O)(=O)c2ccc(C(=O)Nc3nc4ccccc4s3)cc2)CC1	n	n	n	n	n	n
CC(=O)Nc1c(-c2ccccc2)nc2ccc(Cl)cn12	n	n	n	n	x	x
C/C(=N\NC(=O)CNC(=O)C(c1ccccc1)c1ccccc1)c1ccccc1	n	n	n	n	n	n
C#CCN(C[C@@H]1[C@@H](OC(=O)Nc2cccs2)[C@@H](OC(=O)Nc2cccs2)Cn2c(=O)ccc(=O)n21)S(=O)(=O)c1ccc(C)cc1	81	-60	x	96	x	n
O=C(N=Nc1c(O)[nH]c2ccc(Br)cc12)c1cc(-c2cccs2)nc2ccccc12	n	n	x	59.7	n	n
Cc1noc(C)c1NC(=O)N[C@H]1CC[C@H](CCNC(=O)C2CCCCC2)O[C@@H]1CO	x	x	x	x	x	n
O=C1OCC2=C1C(c1ccc(F)cc1)c1cc3c(cc1N2)OCO3 (configuration not stated)	59.0	n	x	n	n	x
Oc1ccc(C[C@H]2CNC(=S)N2CC2CCCN2C[C@H](Cc2ccccc2)N2C[C@H](Cc3ccc(O)cc3)N(CCc3ccccc3)C2=S)cc1 (some centres not stated)	n	n	x	68.3	x	n
Cc1c(C(=O)Nc2ccc(F)c(F)c2)oc2ccc(S(=O)(=O)N3CCCCC3)cc12	n	n	n	64	n	n
COc1ccc(NC(=O)Nc2nnc(CC(=O)Nc3ccccc3)s2)cc1	n	n	n	n	n	n
COc1ccc(-c2nn(-c3ccccc3)cc2/C=N/N=C(N)N)cc1OC	n	n	n	104	n	n
CCNC(=O)C[C@@H]1CC[C@H]2[C@H](COc3ccc(NC(=O)Nc4cccc(OC)c4)cc3C(=O)N2C)O1	x	x	x	x	x	n
CN(Cc1ccccc1)CC(O)COc1ccc(CNCc2ccc(Cl)s2)cc1 (configuration not stated)	n	n	n	54	n	n
O=S(=O)(Nc1cccc2ccccc12)c1cccs1	n	n	n	n	n	n
COc1ccc2[nH]c(-c3cccc(F)c3)cc(=O)c2c1	55.7	n	n	n	n	n
O=C1NC(c2ccc(Cl)cc2)Nc2ccccc21 (configuration not stated)	n	n	n	n	n	n
Cc1nn(-c2ccccc2)c2c1C(c1ccc(Cl)cc1)N(c1ccccc1)C(=O)N2 (configuration not stated)	n	n	n	n	n	n
COc1ccc(C(=O)NOCc2ccccc2)cc1	n	n	n	n	x	73
O=C(Cc1ccc(Cl)cc1)c1c[nH]c(C(=O)NCc2cccnc2)c1	n	n	n	102	n	n
c1ccc2c(c1)C1=NCCN1c1ccccc1-2	n	n	x	104	x	n
CC(=NNc1ccc2ccccc2n1)c1ccccn1	x	x	x	x	x	103.6
Cc1cccc(NCc2nc3ccccc3n2Cc2ccccc2)c1	n	n	n	n	n	x
